# Reference: the supplement of paper PMC13380429
# A number with no mark means an inactive call.
# Tested on: Vero E6 infected with SARS-CoV-2
# Assay: SARS-CoV-2 infection rate relative to infected DMSO; higher = more infection, active = 60 or less
# Settings: 24 h
row,Compound,SARS-CoV-2 infection rate [%]
1,COc1cc(-n2c(=S)[nH]c3ccccc3c2=O)c(Cl)cc1Cl [mdivi-1] (10 µM),112
2,CCOC(=O)Nc1ccc2c(c1)N(C(=O)CCN1CCOCC1)c1ccccc1S2 [moracizine] (10 µM),112
3,COc1cc2c(cc1O)C(CCc1ccc(Cl)cc1)N(C)CC2 (stereo not given) (10 µM),72
4,CC(=O)N[C@H]1[C@H]([C@H](O)[C@H](O)CO)OC(C(=O)O)=C[C@@H]1NC(=N)N [zanamivir] (10 µM),108
5,NCCC(O)(P(=O)(O)O)P(=O)(O)O [pamidronate] (10 µM),114
6,N=C(N)NC(=O)c1cnccn1 [pyrazinoylguanidine] (10 µM),108
7,O=C(O)/C=C/c1ccc(O)c(O)c1 [caffeic-acid] (10 µM),110
8,CC(C)N(CCCNC(=O)Nc1ccc(C(C)(C)C)cc1)C[C@H]1O[C@@H](n2cc(Br)c3c(N)ncnc32)[C@H](O)[C@@H]1O (10 µM),120
9,CC(=O)Nc1nc2c(Oc3cc(-c4ccc(C(F)(F)F)cc4)ncn3)cccc2s1 (10 µM),108
10,O=C1O[C@H]([C@@H](O)CO)C([O-])=C1O.[Na+] [sodium-ascorbate] (10 µM),95.5
11,CCCCCCCCCCCCCCC[C@@H](O)[C@@H](N)CO [safingol] (10 µM),117
12,CC1(C)[C@@H](O)CC[C@]2(C)[C@H]3C(=O)C=C4[C@@H]5C[C@@](C)(C(=O)O)CC[C@]5(C)CC[C@@]4(C)[C@]3(C)CC[C@@H]12 [enoxolone] (10 µM),110
13,Nc1nc2c(ccc3ccccc32)s1 (10 µM),102
14,CCCCCCCCCC(=O)OC1(c2ccc(Cl)cc2)CCN(CCCC(=O)c2ccc(F)cc2)CC1 [haloperidol-decanoate] (10 µM),96
15,CC(=O)OCC(=O)[C@@]12N=C(C)O[C@@H]1C[C@H]1[C@@H]3CCC4=CC(=O)C=C[C@]4(C)[C@H]3[C@@H](O)C[C@@]12C [Deflazacort (Calcort)] (10 µM),97.5
16,NC(=O)c1cnc2[nH]ccc2c1N[C@@H]1[C@@H]2CC3C[C@H]1C[C@@](O)(C3)C2 (10 µM),106
17,c1ccc2sc(N3CCN(Cc4ccc5c(c4)OCO5)CC3)nc2c1 [2-[1-(4-piperonyl)piperazinyl]benzothiazole] (10 µM),102
18,CC(C)(O)c1ccccc1CC[C@@H](SCC1(CC(=O)O)CC1)c1cccc(/C=C/c2ccc3ccc(Cl)cc3n2)c1 [montelukast] (10 µM),92.5
19,NCc1ccc(S(N)(=O)=O)cc1 [mafenide] (10 µM),91
20,CC(C)OC(=O)[C@H](C)N[P@@](=O)(OC[C@H]1O[C@@H](n2ccc(=O)[nH]c2=O)[C@](C)(F)[C@@H]1O)Oc1ccccc1 (10 µM),108
21,CC(C)(C)NCC(O)COc1cccc2[nH]c(C#N)cc12 (stereo not given) [cyanopindolol] (10 µM),107
22,C/N=C(/NC#N)NCCSCc1csc(NC(=N)N)n1 [tiotidine] (10 µM),98
23,CCOC(=O)c1ccc(C#Cc2ccc3c(c2)C(C)(C)CCS3)nc1 [tazarotene] (10 µM),93
24,Sc1nc2ccccc2s1 [benzo[d]thiazole-2(3H)-thione] (10 µM),104
25,CC(=O)Nc1ccc(CC(=O)O)cc1 [actarit] (10 µM),99.5
26,Cc1cc(NCCO)nc(-c2ccc(Br)cc2)n1 (10 µM),101
27,NC(=O)[C@@H](CC1CC1)[C@@H](CCC(F)(F)F)C(=O)N[C@H]1N=C(c2ccccc2)c2cccc(F)c2NC1=O (10 µM),102
28,CCOC(=O)c1ccc(-n2cc(Cc3cnc(OCC)nc3)c(=O)nc2SCc2ccc(F)cc2)cc1 (10 µM),90.5
29,CCc1[nH]c(=O)[nH]c1C(=O)c1ccncc1 [piroximone] (10 µM),100
30,CC(C)C[C@H](NC(=O)N1CCCCCC1)C(=O)N[C@H](Cc1cn(C)c2ccccc12)C(=O)N[C@H](Cc1ccccn1)C(=O)O (10 µM),100
